# Source: PubChem BioAssay
# Columns and labels:
# [1] = tested on: Human papillomavirus type 1a protein E7 (residues 44-93); test: small molecules binding HPV E7 44-93 – biochemical, small-molecule microarray, residues 44-93, 635 nm fluorescence, primary screen (AID 1108); settings: fluorescence 635 nm, higher = more signal;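 further: E7 fragment applied at 1 µg/mL in TBST for 1 h at 4 C; score combines spot fluorescence with its signal to noise ratio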
# [2] = hepatitis C replication reporter changes, two-sided – Huh7 cells, luciferase reporter, HCV replication inhibitor project, primary screen (AID 1109); settings: Huh7 HCV replicon luciferase reporter, 48 h; higher = more signal;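 further: huh7 hepatoma cells harbouring a luciferase neomycin HCV replicon reporter; luciferase luminescence as measure of HCV replicon replication; test concentration not given here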
# [3] = biological target: Left-right determination factor 2 (Homo sapiens) (UniProt O00292); test: small molecules binding LEFTY2 protein – biochemical, small-molecule microarray, 635 nm fluorescence scan, primary screen (AID 1110); settings: higher = more signal
# [4] = biological target: Calmodulin-1 (Homo sapiens) (UniProt P0DP23); test: small molecules binding calmodulin-1 with EGTA – biochemical, small-molecule microarray, Cy5-labelled CALM1, profiling panel (AID 1111); settings: Cy5-CALM1 binding fluorescence, higher = more signal;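 further: labelled calmodulin applied in Tris saline Tween buffer holding calcium plus EGTA and DTT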
# [5] = biological target: Calmodulin-1 (Homo sapiens) (UniProt P0DP23); test: small molecules binding Ca-loaded calmodulin-1 – biochemical, small-molecule microarray, Cy5-labelled CALM1, plus calcium, artefact control for SMM control-protein annotation, profiling panel (AID 1112); settings: Cy5-CALM1 binding fluorescence, higher = more signal;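 further: score merges spot fluorescence with signal to noise from triplicate slides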
# [6] = probe aWnt5a binding to arrayed compounds – biochemical, biotinylated probe, 635/667 nm fluorescence, primary screen (AID 1113); settings: small-molecule microarray, higher = more signal;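 further: score merges 667 nm fluorescence intensity with signal-to-noise per printed feature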
# [7] = probe aShh binding to arrayed compounds – biochemical, biotinylated probe, 635/667 nm fluorescence, primary screen (AID 1114); settings: small-molecule microarray, higher = more signal;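 further: probe is biotin-labelled aShh protein from a stem cell growth factor screen; measures binding of labelled protein to compounds printed on the slide; score merges feature fluorescence at 667 nm with signal-to-noise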
# [8] = probe aNog binding to arrayed compounds – biochemical, biotinylated probe, 635/667 nm fluorescence, primary screen (AID 1115); settings: small-molecule microarray, higher = more signal;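 further: probe is biotinylated aNog protein used at 0.15 µg/mL for 1 h at 4 C; z-score combines 667 nm fluorescence of each spot with its signal to noise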
# [9] = biological target: Torsin-1A-interacting protein 1 (Homo sapiens) (UniProt Q5JTV8); test: compound microarray binding of lysate hLAP1 – cell lysate, small-molecule microarray, COS7 lysate, 635/667 nm fluorescence, primary screen (AID 1116); settings: 635 nm fluorescence, higher = more signal
# [10] = biological target: Alpha-bungarotoxin (Bungarus multicinctus) (UniProt P60615); test: compounds binding labelled alpha-BTX control protein – biochemical, small-molecule microarray, Alexa647 label, 635/667 nm fluorescence, artefact control for SMM control protein annotation, profiling panel (AID 1117); settings: alpha-BTX-A647 binding fluorescence, higher = more signal
# Chain of Alpha-bungarotoxin (Bungarus multicinctus) (P60615 whole entry, looked up): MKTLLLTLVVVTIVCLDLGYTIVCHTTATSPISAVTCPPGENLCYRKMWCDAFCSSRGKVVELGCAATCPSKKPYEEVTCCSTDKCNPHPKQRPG
# Chain of Left-right determination factor 2 (Homo sapiens) (O00292 whole entry, looked up): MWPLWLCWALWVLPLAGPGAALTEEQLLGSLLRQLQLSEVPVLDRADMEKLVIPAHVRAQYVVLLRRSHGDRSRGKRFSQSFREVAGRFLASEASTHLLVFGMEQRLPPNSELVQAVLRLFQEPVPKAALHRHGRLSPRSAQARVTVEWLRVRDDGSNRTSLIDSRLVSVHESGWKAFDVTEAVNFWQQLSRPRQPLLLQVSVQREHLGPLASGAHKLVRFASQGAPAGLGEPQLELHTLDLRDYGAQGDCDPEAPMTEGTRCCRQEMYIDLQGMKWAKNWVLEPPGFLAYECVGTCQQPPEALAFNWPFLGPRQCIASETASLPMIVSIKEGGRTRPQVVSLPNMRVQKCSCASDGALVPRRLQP
# Chain of Torsin-1A-interacting protein 1 (Homo sapiens) (Q5JTV8 whole entry, looked up): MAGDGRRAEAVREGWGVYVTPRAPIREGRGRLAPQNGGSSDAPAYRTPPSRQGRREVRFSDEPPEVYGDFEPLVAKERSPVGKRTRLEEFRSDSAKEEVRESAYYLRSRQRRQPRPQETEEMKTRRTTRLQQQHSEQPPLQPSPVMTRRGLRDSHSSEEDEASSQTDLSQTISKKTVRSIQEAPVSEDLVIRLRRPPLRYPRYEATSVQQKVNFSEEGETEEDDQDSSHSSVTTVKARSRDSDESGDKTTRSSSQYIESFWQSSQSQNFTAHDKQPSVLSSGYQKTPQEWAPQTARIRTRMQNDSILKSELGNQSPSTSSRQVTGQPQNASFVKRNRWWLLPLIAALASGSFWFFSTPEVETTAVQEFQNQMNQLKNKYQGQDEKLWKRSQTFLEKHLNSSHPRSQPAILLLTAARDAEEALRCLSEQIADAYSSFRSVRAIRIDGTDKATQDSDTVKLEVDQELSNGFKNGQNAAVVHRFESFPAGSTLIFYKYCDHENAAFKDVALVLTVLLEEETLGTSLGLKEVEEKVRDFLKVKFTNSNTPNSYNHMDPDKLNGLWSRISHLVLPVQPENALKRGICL
Compound,composite z-score [1],z-score [2],composite z-score [3],composite z-score [4],composite z-score [5],composite z-score [6],composite z-score [7],composite z-score [8],composite z-score [9],composite z-score [10]
C=CCOC(=O)[C@H]1[C@@H]2C(=O)O[C@@H](c3ccccc3)[C@@H](c3ccccc3)N2[C@@H](c2ccc(OCCOC(=O)[C@H]3C[C@H]4C(=O)N[C@@H](CCCCN(C)C)C(=O)N4[C@H]3c3ccc(O)cc3)cc2)[C@]12C(=O)Nc1ccccc12,1.36,-0.917,0.823,0.724,-0.707,-0.0539,-0.157,-0.206,0.876,0.0397
COCCCNC(=O)[C@@]1(Cc2ccccc2CN=[N+]=[N-])N=C(c2ccc(OCCCO)cc2)O[C@H]1c1ccccc1N=[N+]=[N-],-0.0639,-2.3,0.0652,1.56,1,0.0388,0.291,-0.675,0.785,1.48
CCCc1cc2c(n1Cc1ccc(OC)cc1)C(C)C1CN(C(=O)c3ccccc3)C(C)(C(=O)OC)C21 (stereo not given),0.247,-2.16,-0.307,2.6,1.42,0.157,0.686,1.26,2.19,2.52
CC(C)C[C@H]1NC(=O)[C@H](C)NC(=O)[C@@]23C(=O)N[C@@H](Cc4ccccc4)C2[C@H](C)[C@@]2(C)O[C@H]2C3/C=C/C/C=C\CNC1=O (stereo not given in full),0.84,-0.201,-0.206,-0.893,-0.806,-0.166,-0.123,0.202,0.462,-0.086
O=c1c2ccc(Br)cc2nc(-c2ccccc2)n1Cc1cccc(O)c1,-0.128,-0.153,0.194,2.32,0.756,0.0438,-0.305,-0.218,2.51,1.8
Cc1cc(C)c(C(O)C2C=CC3C(=O)N(c4ccccc4)C(=O)C3N2Nc2ccccc2)c(C)c1 (stereo not given),1.16,-0.177,0.109,1.6,1.03,0.216,-0.0791,1.99,1.1,2.38
CO[C@H]1O[C@H](CO)[C@@H](OC(=O)Nc2cccc(F)c2)[C@H](OC(=O)Nc2ccc3c(c2)OCO3)[C@H]1OC(=O)Nc1ccc2c(c1)OCO2,1.12,-1.37,0.0115,0.67,-0.957,-0.0735,0.0469,0.201,3.02,0.972
C=CCC(OC(C)=O)[C@@H]1[C@@H](N(Cc2ccc(-c3ccccc3)cc2)C(=O)c2cccc3ccccc23)c2cc(OCCCO)ccc2N1C(=O)c1ccc2ccccc2n1 (stereo not given in full),0.0254,-0.281,-0.319,0.367,1.01,-0.224,-0.2,-0.158,0.0708,0.382
COc1ccc([Si](C)(C)[C@@H]2[C@@H](CCO)O[C@]3(C(=O)N(Cc4ccccc4)c4ccc(N5CCCCC5=O)cc43)[C@H]2C)cc1,1.4,-5.21,0.489,0.972,0.0653,-0.122,-0.2,-0.352,0.678,1.08
COc1ccc(C(=O)Nc2ccc(CN3C(=O)[C@]4(O[C@H](CCn5cc([C@H](O)c6ccccc6)nn5)[C@@H]([Si](C)(C)c5ccc(OC)cc5)[C@@H]4C)c4ccccc43)cc2)cc1,0.237,-4.97,-0.48,-0.0217,0.187,0.158,-0.453,0.0771,0.706,1.14
C=C(/C(=C/C[C@@H](OC(C)=O)c1ccccc1OCCO)c1cnc2ccccc2c1)C(C)C,0.0976,-1.61,0.0798,-0.353,-0.236,0.122,0.0328,0.291,0.148,1.01
CCCNC(=O)[C@@H]1c2ccccc2C(=O)N(CC23CC4CC(CC(C4)C2)C3)[C@H]1c1ccc(CO)cc1,0.772,-1.15,1.03,0.992,0.489,0.189,0.265,0.697,0.986,0.88
Cc1ccc(S[C@]2(C(=O)NCCN3CCOCC3)CC(=O)N(C3Cc4ccccc4C3)[C@@H]2c2ccc(CO)cc2)cc1,1.36,-1.56,-1.59,-0.482,-0.399,-0.0425,-0.181,0.775,0.143,0.0451
CC(C)CN1C(=O)[C@@]2(Cc3ccccc31)c1ccccc1C(=O)N(Cc1ccccc1)[C@H]2c1ccc(CO)cc1,-0.587,0.15,-0.757,-0.361,-0.195,-0.096,-0.206,-0.175,-0.845,-0.0612
COc1ccc(CCNC(=O)[C@@H]2c3ccccc3C(=O)N(Cc3ccccc3C(F)(F)F)[C@H]2c2ccc(CO)cc2)cc1,1.47,-1.2,-1.27,-0.22,-0.181,-0.0735,-0.154,-0.559,0.381,-0.278
CN(C)C(=O)[C@@]1(CCC(=O)OC(C)(C)C)N=C(c2ccc(OCCCO)cc2)O[C@H]1c1ccccc1N=[N+]=[N-],1.54,1.58,0.494,1.61,0.727,0.0839,0.246,0.948,2.15,2.63
COC(=O)C(CC#Cc1ccc2c(c1)[C@]1(C(=O)N2)[C@H](c2ccc(OCCO)cc2)N2[C@H](c3ccccc3)[C@H](c3ccccc3)OC(=O)[C@H]2[C@@H]1C(=O)O)C(=O)OC,0.324,-0.442,0.431,1.23,0.707,0.0438,0.446,0.812,2.1,1.83
COC(=O)[C@@]1(Cc2ccc(F)cc2)[C@H]2c3cc(C(=O)N(C)C)n(Cc4ccc(C)c(F)c4F)c3C[C@H]2CN1C(=O)c1ccccc1,1.33,-1.34,-0.0601,1.61,0.962,0.0037,0.141,-0.0053,0.692,0.298
C=CCN1C(=O)[C@@]2(O[C@@H](CCO)[C@H]([Si](C)(C)c3ccc(OC)cc3)[C@H]2C)c2cc(NC(=O)[C@H](C)O)ccc21,1.37,-3.03,0.256,0.929,-0.377,0.0279,0.0639,-0.21,1.2,0.175
C[N+](C)(C)CCCCCCNC(=O)[C@@H]1C[C@@H]2C(=O)NCC(=O)N2[C@@H]1c1ccc(O)cc1,1.33,1.33,0.549,0.334,-0.431,-0.124,-0.244,-0.196,1.03,1.9
COC(=O)[C@@]1(Cc2ccc(F)cc2)[C@H]2c3cc(C(=O)N(C)C)n(CCSCCO)c3C[C@H]2CN1C(=O)c1ccccc1,0.0689,-0.663,-0.293,2.32,0.559,-0.0977,0.123,1.6,0.51,0.224
O=C1C[C@@](C(=O)O)(c2ccc([N+](=O)[O-])cc2)[C@@H](c2ccc(CO)cc2)N1CC12CC3CC(CC(C3)C1)C2,1.4,-1.94,0.408,1.09,0.472,-0.172,0.358,0.995,1.41,1.2
COCCOC(=O)N1C(=O)[C@@]2(c3cc(C#CCNC(N)=O)ccc31)[C@H](C(N)=O)[C@H]1C(=O)O[C@H](c3ccccc3)[C@H](c3ccccc3)N1[C@@H]2c1ccc(OCCO)cc1,1.29,-1.11,0.582,0.701,0.257,-0.1,-0.156,0.271,1.03,0.617
C[C@]12C(=O)N(CCCO)[C@@H]3C(=O)N(c4ccc(Cl)cc4)CC=CC31O[C@@H]1/C=C\CCCOC(=O)C12 (stereo not given in full),-0.202,-0.513,-1.31,-0.887,-0.203,-0.202,-0.0904,0.309,2.33,-0.777
CN(C)CCCCCCNC(=O)[C@@H]1C[C@@H]2C(=O)NCC(=O)N2[C@@H]1c1ccc(O)cc1,1.33,0.589,0.932,-1.53,-1.89,0.0785,0.46,-0.213,1.96,1.83
[N-]=[N+]=NCc1ccccc1[C@H]1OC(c2ccc(OCCCO)cc2)=N[C@@]1(Cc1ccccc1)C(N)=O,1.44,-1.46,-0.709,0.931,0.995,0.283,-0.0576,0.654,1.76,2.54
